What was measured:
Test in all cases: DAPPL (digital affinity profiling via proximity ligation, sequencing); 10 mM Tris-HCl pH 7.5, 50 mM NaCl, 1 mM DTT, 4% glycerol, room temperature, 30 min; GST-TFs on glutathione beads, 16-mer random dsDNA library, 0.1% formaldehyde crosslink after washing; high values mean tight binding
FLI1 = biological target: T1, FLI1 (Homo sapiens, UniProt Q01543 1-452); details: protein: recombinant; tags: N-terminal GST; dsDNA, one strand shown
T1 sequence: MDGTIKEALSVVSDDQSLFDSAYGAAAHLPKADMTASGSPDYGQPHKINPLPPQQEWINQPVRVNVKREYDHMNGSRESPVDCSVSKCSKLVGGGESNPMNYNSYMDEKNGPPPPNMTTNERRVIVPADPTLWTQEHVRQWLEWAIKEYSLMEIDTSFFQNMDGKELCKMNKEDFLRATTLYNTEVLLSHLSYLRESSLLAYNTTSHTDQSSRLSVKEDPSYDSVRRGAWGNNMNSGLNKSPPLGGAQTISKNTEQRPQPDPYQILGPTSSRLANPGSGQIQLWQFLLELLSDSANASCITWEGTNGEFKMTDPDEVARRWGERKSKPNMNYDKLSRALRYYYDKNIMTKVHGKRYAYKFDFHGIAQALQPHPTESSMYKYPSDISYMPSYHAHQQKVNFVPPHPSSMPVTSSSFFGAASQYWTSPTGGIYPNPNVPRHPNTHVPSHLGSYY
Procedure, shortened: (§1)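 Binding signal is given per hexamer as its read frequency for a factor divided by its frequency in the tag-only sample. GST-fused human transcription factors were expressed in yeast, captured on glutathione beads, barcoded with DNA and pooled with that sample, then incubated with 200 nmole of a 16-mer random double-stranded DNA library in Tris/NaCl/DTT/glycerol buffer for 30 min at room temperature. The pools were then washed, crosslinked, proximity-ligated, amplified by PCR and sequenced on an Illumina NextSeq500.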

ELK1 = biological target: T2, ELK1 (Homo sapiens, UniProt P19419 1-428); details: protein: recombinant; tags: N-terminal GST; dsDNA, one strand shown
T2 sequence: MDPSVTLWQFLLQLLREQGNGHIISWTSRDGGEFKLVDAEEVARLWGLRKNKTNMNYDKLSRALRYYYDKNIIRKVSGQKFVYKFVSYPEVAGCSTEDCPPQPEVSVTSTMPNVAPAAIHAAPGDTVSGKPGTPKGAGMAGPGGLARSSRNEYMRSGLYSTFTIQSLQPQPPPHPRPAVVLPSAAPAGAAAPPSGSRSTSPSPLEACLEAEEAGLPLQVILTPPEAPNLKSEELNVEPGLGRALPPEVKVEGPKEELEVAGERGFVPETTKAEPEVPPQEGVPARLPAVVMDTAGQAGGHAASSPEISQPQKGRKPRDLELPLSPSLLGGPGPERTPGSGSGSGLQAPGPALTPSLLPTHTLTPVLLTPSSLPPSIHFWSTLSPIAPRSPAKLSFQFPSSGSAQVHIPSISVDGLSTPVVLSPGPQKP
Procedure, shortened: as §1

GABPA = biological target: T3, GABPA (Homo sapiens, UniProt Q06546 1-454); details: protein: recombinant; tags: N-terminal GST; dsDNA, one strand shown
T3 sequence: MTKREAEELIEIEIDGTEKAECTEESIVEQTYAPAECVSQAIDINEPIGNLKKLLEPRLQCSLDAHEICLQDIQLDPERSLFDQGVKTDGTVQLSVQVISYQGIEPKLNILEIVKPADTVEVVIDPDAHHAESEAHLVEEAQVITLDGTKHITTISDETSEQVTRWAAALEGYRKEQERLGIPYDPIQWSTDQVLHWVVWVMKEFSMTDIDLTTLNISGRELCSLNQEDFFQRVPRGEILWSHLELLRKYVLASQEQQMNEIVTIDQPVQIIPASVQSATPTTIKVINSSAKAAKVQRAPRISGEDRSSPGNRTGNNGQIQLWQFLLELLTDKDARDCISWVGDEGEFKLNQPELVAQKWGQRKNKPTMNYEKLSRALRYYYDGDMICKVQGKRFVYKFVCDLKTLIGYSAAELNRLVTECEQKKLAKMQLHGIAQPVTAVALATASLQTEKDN
Procedure, shortened: as §1

ERG = biological target: T4, ERG (Homo sapiens, UniProt P11308 1-479); details: protein: recombinant; tags: N-terminal GST; dsDNA, one strand shown
T4 sequence: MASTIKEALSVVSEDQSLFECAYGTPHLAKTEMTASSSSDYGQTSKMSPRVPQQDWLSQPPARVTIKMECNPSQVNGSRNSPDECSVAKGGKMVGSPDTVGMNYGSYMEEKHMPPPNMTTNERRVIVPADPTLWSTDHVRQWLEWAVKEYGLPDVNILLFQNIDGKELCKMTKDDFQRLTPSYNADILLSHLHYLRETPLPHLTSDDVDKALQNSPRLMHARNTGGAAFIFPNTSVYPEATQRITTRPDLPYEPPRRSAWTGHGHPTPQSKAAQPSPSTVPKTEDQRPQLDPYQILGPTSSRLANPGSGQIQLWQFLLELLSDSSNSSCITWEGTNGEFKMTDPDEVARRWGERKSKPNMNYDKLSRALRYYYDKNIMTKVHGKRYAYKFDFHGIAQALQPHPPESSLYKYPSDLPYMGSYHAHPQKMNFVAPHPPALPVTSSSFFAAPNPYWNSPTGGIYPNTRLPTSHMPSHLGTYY
Procedure, shortened: as §1

ELF1 = ELF1 (Homo sapiens, UniProt P32519 1-619); details: protein: recombinant; tags: N-terminal GST; dsDNA, one strand shown
Chain of ELF1 (P32519 whole entry): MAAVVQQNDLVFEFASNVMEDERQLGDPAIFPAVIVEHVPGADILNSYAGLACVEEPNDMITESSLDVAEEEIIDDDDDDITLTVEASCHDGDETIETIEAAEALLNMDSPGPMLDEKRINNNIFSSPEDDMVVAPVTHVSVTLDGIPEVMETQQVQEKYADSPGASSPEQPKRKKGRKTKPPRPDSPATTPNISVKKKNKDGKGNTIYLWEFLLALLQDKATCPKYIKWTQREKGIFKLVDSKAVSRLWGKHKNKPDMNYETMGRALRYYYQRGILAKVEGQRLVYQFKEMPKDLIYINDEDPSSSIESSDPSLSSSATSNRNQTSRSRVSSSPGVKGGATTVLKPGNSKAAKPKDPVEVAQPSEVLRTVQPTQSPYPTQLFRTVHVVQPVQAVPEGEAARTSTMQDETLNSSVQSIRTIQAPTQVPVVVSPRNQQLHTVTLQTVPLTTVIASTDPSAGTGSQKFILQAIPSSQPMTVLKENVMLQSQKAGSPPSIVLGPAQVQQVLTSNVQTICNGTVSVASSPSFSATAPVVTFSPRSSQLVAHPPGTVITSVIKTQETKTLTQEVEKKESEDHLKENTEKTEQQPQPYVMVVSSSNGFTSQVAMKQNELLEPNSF
Procedure, shortened: as §1

EHF = biological target: T5, EHF (Homo sapiens, UniProt Q9NZC4 1-300); details: protein: recombinant; tags: N-terminal GST; dsDNA, one strand shown
T5 sequence: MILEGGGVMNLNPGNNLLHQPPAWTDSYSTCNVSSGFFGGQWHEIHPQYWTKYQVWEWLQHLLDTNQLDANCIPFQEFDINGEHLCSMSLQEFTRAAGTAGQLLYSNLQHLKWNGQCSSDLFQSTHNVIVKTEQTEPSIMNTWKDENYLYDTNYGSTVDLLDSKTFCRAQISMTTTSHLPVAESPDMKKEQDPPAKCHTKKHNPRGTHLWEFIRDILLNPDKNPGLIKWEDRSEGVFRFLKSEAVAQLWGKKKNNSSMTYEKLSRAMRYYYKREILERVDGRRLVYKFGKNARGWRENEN
Procedure, shortened: as §1

SPI1 = SPI1 (Homo sapiens, UniProt P17947 1-270); details: protein: recombinant; tags: N-terminal GST; dsDNA, one strand shown
Procedure, shortened: as §1

SPIB = SPIB (Homo sapiens, UniProt Q01892 1-262); details: protein: recombinant; tags: N-terminal GST; dsDNA, one strand shown
Chain of SPIB (Q01892 whole entry): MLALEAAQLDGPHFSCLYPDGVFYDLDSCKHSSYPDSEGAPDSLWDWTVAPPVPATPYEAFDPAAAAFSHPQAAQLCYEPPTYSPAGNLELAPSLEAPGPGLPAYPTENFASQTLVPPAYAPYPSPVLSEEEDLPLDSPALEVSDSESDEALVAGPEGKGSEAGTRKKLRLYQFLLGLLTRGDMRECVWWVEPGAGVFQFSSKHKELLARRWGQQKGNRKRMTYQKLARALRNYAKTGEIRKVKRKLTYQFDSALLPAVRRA
Procedure, shortened: as §1

ELK3 = biological target: T6, ELK3 (Homo sapiens, UniProt P41970 1-407); details: protein: recombinant; tags: N-terminal GST; dsDNA, one strand shown
T6 sequence: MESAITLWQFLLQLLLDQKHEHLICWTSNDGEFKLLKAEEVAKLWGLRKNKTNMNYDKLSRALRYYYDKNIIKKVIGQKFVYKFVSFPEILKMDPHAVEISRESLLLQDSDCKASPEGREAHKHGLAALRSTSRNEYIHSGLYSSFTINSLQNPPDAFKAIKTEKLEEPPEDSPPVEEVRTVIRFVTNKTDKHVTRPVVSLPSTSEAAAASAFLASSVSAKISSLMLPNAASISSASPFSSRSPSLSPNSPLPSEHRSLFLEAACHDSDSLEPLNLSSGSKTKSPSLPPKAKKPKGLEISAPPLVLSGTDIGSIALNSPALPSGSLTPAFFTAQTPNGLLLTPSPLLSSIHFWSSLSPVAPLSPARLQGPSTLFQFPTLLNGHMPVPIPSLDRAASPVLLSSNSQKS
Procedure, shortened: as §1

FEV = biological target: T7, FEV (Homo sapiens, UniProt Q99581 1-238); details: protein: recombinant; tags: N-terminal GST; dsDNA, one strand shown
T7 sequence: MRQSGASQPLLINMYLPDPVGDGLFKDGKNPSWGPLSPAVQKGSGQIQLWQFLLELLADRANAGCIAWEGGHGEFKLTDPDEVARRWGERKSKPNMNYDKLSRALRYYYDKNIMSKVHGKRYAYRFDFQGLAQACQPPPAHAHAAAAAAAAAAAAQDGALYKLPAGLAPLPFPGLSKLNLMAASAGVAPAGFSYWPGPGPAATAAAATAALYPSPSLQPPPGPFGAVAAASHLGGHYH
Procedure, shortened: as §1

ETV5 = ETV5 (Homo sapiens, UniProt P41161 1-510); details: protein: recombinant; tags: N-terminal GST; dsDNA, one strand shown
Chain of ETV5 (P41161 whole entry): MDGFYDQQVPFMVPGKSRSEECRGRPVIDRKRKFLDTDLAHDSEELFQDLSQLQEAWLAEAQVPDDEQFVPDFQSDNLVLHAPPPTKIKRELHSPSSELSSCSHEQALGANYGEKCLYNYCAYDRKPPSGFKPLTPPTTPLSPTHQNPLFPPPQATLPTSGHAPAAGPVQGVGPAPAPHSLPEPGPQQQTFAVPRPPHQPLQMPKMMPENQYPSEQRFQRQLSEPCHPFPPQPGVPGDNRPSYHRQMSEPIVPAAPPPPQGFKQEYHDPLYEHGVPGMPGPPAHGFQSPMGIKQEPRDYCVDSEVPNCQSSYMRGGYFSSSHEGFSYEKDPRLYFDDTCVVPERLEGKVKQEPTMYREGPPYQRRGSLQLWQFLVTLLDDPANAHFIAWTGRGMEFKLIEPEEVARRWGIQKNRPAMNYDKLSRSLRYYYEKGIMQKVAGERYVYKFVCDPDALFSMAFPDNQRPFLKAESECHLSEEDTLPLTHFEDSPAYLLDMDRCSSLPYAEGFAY
Procedure, shortened: as §1

HSF1 = HSF1 (Homo sapiens, UniProt Q00613 1-529); details: protein: recombinant; tags: N-terminal GST; chain copies: 3; dsDNA, one strand shown
Chain of HSF1 (Q00613 whole entry): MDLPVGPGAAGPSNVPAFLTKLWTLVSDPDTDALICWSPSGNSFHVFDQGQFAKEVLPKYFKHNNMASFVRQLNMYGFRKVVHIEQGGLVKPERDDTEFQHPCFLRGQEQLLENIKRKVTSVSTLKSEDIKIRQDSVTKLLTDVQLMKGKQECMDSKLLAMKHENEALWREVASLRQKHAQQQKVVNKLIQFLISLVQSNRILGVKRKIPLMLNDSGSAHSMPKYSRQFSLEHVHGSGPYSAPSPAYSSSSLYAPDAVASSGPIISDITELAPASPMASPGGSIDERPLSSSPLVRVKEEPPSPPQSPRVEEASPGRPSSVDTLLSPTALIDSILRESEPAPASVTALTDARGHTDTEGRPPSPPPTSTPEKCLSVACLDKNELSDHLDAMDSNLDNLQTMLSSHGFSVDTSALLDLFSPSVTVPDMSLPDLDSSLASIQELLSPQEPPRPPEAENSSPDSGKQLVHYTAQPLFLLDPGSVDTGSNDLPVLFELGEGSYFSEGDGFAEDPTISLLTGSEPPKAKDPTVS
Procedure, shortened: as §1

SPIC = biological target: T8, SPIC (Homo sapiens, UniProt Q8N5J4 1-248); details: protein: recombinant; tags: N-terminal GST; dsDNA, one strand shown
T8 sequence: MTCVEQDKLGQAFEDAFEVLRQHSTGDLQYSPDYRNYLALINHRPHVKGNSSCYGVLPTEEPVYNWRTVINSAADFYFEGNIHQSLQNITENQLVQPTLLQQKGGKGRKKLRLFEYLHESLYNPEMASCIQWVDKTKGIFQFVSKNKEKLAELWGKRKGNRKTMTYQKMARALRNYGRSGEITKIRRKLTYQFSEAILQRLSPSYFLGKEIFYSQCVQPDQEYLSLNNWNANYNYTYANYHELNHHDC
Procedure, shortened: as §1

ELF4 = ELF4 (Homo sapiens, UniProt Q99607 1-663); details: protein: recombinant; tags: N-terminal GST; dsDNA, one strand shown
Chain of ELF4 (Q99607 whole entry): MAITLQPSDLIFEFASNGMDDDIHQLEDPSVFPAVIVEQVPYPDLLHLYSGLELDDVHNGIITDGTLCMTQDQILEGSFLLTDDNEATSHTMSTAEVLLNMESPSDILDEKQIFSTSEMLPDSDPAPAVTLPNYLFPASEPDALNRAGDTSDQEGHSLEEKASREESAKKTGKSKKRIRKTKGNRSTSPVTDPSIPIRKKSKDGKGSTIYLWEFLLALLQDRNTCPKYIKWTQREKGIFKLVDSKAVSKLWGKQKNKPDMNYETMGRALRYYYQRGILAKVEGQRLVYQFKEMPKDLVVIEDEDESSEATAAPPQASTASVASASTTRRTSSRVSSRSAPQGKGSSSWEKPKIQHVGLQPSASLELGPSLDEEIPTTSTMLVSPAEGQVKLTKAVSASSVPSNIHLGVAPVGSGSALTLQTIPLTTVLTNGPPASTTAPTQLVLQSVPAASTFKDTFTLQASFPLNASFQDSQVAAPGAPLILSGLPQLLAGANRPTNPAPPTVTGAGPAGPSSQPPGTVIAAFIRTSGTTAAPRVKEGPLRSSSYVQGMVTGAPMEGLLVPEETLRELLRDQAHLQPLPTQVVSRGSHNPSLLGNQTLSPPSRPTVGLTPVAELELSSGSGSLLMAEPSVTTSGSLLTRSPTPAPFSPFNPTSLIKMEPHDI
Procedure, shortened: as §1

ELK4 = biological target: T9, ELK4 (Homo sapiens, UniProt P28324-2 1-405); details: protein: recombinant; tags: N-terminal GST; dsDNA, one strand shown
T9 sequence: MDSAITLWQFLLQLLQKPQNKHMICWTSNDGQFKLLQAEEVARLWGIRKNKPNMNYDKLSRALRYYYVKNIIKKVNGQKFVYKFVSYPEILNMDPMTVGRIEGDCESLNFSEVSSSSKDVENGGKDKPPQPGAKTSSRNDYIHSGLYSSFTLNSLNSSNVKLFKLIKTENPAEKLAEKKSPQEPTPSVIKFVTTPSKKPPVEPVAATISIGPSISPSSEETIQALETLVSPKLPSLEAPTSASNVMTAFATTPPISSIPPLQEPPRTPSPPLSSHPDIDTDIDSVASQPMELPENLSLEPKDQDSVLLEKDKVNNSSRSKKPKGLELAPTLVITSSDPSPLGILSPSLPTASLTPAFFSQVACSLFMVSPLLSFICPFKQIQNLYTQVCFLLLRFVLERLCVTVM
Procedure, shortened: as §1

ETV2 = biological target: T10, ETV2 (Homo sapiens, UniProt O00321 1-342); details: protein: recombinant; tags: N-terminal GST; dsDNA, one strand shown
T10 sequence: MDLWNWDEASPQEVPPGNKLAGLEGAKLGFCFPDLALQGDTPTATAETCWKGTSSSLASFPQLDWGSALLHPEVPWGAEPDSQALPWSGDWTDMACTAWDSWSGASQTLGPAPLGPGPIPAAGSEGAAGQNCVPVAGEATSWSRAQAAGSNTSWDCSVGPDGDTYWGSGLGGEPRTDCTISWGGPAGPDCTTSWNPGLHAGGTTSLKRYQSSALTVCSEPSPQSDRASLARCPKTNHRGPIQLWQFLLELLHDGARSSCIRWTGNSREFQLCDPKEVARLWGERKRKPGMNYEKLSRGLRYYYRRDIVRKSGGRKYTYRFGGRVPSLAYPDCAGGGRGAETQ
Procedure, shortened: as §1

ELF3 = biological target: T11, ELF3 (Homo sapiens, UniProt P78545 1-371); details: protein: recombinant; tags: N-terminal GST; dsDNA, one strand shown
T11 sequence: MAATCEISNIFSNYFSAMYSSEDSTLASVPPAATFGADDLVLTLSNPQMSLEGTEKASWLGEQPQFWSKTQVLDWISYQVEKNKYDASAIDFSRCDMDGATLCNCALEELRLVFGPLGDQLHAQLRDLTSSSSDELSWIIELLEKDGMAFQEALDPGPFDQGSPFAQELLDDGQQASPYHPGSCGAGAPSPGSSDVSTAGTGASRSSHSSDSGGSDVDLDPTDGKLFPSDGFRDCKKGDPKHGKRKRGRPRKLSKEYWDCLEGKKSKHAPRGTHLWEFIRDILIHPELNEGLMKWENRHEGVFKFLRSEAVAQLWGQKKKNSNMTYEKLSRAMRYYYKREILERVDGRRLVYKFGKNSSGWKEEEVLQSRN
Procedure, shortened: as §1

CRX = CRX (Homo sapiens, UniProt O43186 1-299); details: protein: recombinant; tags: N-terminal GST; dsDNA, one strand shown
Chain of CRX (O43186 whole entry): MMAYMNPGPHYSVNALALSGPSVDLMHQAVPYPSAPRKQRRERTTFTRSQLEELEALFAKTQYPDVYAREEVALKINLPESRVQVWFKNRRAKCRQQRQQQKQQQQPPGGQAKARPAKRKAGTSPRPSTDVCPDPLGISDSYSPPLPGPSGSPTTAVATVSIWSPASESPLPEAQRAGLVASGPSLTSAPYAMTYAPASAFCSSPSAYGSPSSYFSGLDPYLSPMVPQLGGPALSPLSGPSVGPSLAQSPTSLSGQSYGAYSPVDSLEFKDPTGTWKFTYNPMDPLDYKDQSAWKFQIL
Procedure, shortened: as §1

ETV1 = ETV1 (Homo sapiens, UniProt P50549 1-477); details: protein: recombinant; tags: N-terminal GST; dsDNA, one strand shown
Chain of ETV1 (P50549 whole entry): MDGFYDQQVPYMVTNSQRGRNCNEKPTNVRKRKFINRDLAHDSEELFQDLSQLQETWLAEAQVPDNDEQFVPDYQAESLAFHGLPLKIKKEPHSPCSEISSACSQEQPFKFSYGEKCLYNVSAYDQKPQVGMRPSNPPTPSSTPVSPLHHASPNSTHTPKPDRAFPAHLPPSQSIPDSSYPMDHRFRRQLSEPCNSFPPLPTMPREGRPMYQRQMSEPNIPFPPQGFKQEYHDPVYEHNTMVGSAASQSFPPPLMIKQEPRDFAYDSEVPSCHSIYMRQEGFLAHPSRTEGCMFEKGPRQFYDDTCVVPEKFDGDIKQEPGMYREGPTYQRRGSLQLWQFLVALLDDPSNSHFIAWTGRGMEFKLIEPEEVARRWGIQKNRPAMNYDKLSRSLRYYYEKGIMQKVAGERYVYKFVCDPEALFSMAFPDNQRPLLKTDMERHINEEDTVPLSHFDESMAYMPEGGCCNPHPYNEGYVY
Procedure, shortened: as §1

## TTACAC
FLI1
  binding signal: 1.28 fold enrichment (6-mer frequency, TF over GST control)
ELK1
  binding signal: 1.26 fold enrichment (6-mer frequency, TF over GST control)
GABPA
  binding signal: 1.18 fold enrichment (6-mer frequency, TF over GST control)
ERG
  binding signal: 1.27 fold enrichment (6-mer frequency, TF over GST control)
ELF1
  binding signal: 1.3 fold enrichment (6-mer frequency, TF over GST control)
EHF
  binding signal: 1.39 fold enrichment (6-mer frequency, TF over GST control)
SPI1
  binding signal: 1.13 fold enrichment (6-mer frequency, TF over GST control)
SPIB
  binding signal: 1.21 fold enrichment (6-mer frequency, TF over GST control)
ELK3
  binding signal: 1.31 fold enrichment (6-mer frequency, TF over GST control)
FEV
  binding signal: 1.24 fold enrichment (6-mer frequency, TF over GST control)
ETV5
  binding signal: 1.23 fold enrichment (6-mer frequency, TF over GST control)
HSF1
  binding signal: 1.35 fold enrichment (6-mer frequency, TF over GST control)
SPIC
  binding signal: 1.17 fold enrichment (6-mer frequency, TF over GST control)
ELF4
  binding signal: 1.21 fold enrichment (6-mer frequency, TF over GST control)
ELK4
  binding signal: 1.25 fold enrichment (6-mer frequency, TF over GST control)
ETV2
  binding signal: 1.16 fold enrichment (6-mer frequency, TF over GST control)
ELF3
  binding signal: 1.2 fold enrichment (6-mer frequency, TF over GST control)
CRX
  binding signal: 1.73 fold enrichment (6-mer frequency, TF over GST control)
ETV1
  binding signal: 1.27 fold enrichment (6-mer frequency, TF over GST control)

From paper PMC7862700, “An all-to-all approach to the identification of sequence-specific readers for epigenetic DNA modifications on cytosine”
